Assay results taken from PubChem BioAssay AID463173 (ICCB-Longwood Screening Facility, Harvard Medical School, 2010).
Screen size: about 52,000 compounds; about 4,300 (8.3%) were called active. Shown is part of a subset that was picked to be rich in actives. A number with no mark means an inactive call. Rule as the data show it: active = survival mostly below about 52% (no sharp cut-off); inactive = mostly above about 56%.

These compounds were tested on DeltatarO mutant (assay: growth inhibition of S. aureus wild type versus tarO mutant, primary screen, teichoic acid synthesis inhibitors, RN4220, OD600 (AID 463173)). Details: OD600, 18 h, hits give low values, screened at 18.75 µg/mL (by protocol).

**Q.** `COc1ccc(Nc2cc(C)c3cc(NC(=O)COc4cccc(C)c4)ccc3n2)cc1` was tested. Which survival did it give?
**A.** 102%

**Q.** Which survival does the source give for `COc1ccccc1NC(=O)CSc1oc(-c2ccccc2)nc1S(=O)(=O)c1ccc(C)cc1` here?
**A.** 158%

**Q.** With `CCOC(=O)C(=O)NCC(c1cccnc1)N1CCN(c2ccccc2)CC1` (centres undefined) as the compound, how does the survival read?
**A.** 65% (active)

**Q.** For `CCOC(=O)c1ccc(N2C(=O)c3n[nH]c(-c4cccs4)c3C2c2cccc(F)c2)cc1` (centres undefined), which survival is on record?
**A.** 105%

**Q.** Which survival does the source give for `CCOC(=O)c1ccc(NC(=O)C(C)N(c2ccc(OCC)cc2)S(C)(=O)=O)cc1` (centres undefined) here?
**A.** 62%

**Q.** How did the survival turn out when `Cc1ccc(C(=O)N2C(C)CCCC2C)c(Cl)c1` (centres undefined) was run?
**A.** 70%

**Q.** `Cc1ccc(NC(=O)Cn2nc(C(F)(F)F)c3c2CCCC3)cc1` was tested. Which survival did it give?
**A.** 120%

**Q.** With `CC(=O)Nc1cccc(NC(=O)Cc2csc(COc3cccc(C)c3)n2)c1` as the compound, how does the survival read?
**A.** 89%

**Q.** How did the survival turn out when `O=C(Nc1cc2c(cc1C(=O)c1cccc(Br)c1)OCCO2)c1ccccc1F` was run?
**A.** 28% (active)

**Q.** With `Cc1cccc(NC(=O)CSc2nnc(-c3cccs3)o2)c1` as the compound, how does the survival read?
**A.** 50%

**Q.** `CCOC(=O)c1ccc(NC(=O)CCc2c(C)nc3cc(-c4ccc(OC)cc4OC)nn3c2C)cc1` was tested. Which survival did it give?
**A.** 62%

**Q.** For `O=C(NCCn1cc(SCc2ccc(F)cc2)c2ccccc21)c1cccs1`, which survival is on record?
**A.** 50%

**Q.** Which survival does the source give for `Cc1cc(NC(=O)CSc2nc(-c3ccccc3F)nc3c2c(=O)n(C)c(=O)n3C)no1` here?
**A.** 86%

**Q.** For `CC(C(=O)Nc1ccc(OC(F)(F)F)cc1)N1Cc2ccccc2C1=O` (centres undefined), which survival is on record?
**A.** 20% (active)

**Q.** `COc1ccc(OC)c(C2C(C(=O)N3CCCCC3)=C(C)Nc3nc4ccccc4n32)c1` (centres undefined) was tested. Which survival did it give?
**A.** 63%

**Q.** `Cn1c(SCC(=O)N2CCCc3ccccc32)nnc1-c1ccccc1N` was tested. Which survival did it give?
**A.** 92%

**Q.** `COc1cccc(Nc2nc3cc(Cl)c(Cl)cc3nc2-n2nc(C)cc2C)c1` was tested. Which survival did it give?
**A.** 98%

**Q.** For `Cc1cccc(N2CCN(C(=O)Cn3ncc4c3-c3ccccc3OC4)CC2)c1C`, which survival is on record?
**A.** 77%

**Q.** For `Cc1csc2nc(COC(=O)c3cccc(NC(=O)COc4ccccc4Cl)c3)cc(=O)n12`, which survival is on record?
**A.** 88%

**Q.** How did the survival turn out when `CC(C)CCNC(=O)C(=O)Nc1c2c(nn1-c1ccccc1)CS(=O)(=O)C2` was run?
**A.** 77%

**Q.** With `CC(C)NC(=O)CCSc1ccc(Cl)cc1` as the compound, how does the survival read?
**A.** 93%

**Q.** How did the survival turn out when `COc1cc2c(cc1NC(=O)COc1ccc(Cl)cc1Br)oc1ccccc12` was run?
**A.** 51%

**Q.** How did the survival turn out when `CCOC(=O)c1ccc(NC(=O)c2noc3c2CCCC3)cc1` was run?
**A.** 0% (active)

**Q.** With `Nc1nn(-c2ccccc2)nc1C(=O)OCc1c(F)cccc1Cl` as the compound, how does the survival read?
**A.** 28% (active)

**Q.** With `COc1cccc(C(c2sc3nc(-c4ccco4)nn3c2O)N2CCN(C)CC2)c1` (centres undefined) as the compound, how does the survival read?
**A.** 88%

**Q.** Which survival does the source give for `CC(NC(=O)c1ccc(F)cc1)c1nc2ccccc2[nH]1` (centres undefined) here?
**A.** 83%

**Q.** Which survival does the source give for `COc1ccccc1-c1nc(S(=O)(=O)c2ccc(Cl)cc2)c(N2CCCCCC2)o1` here?
**A.** 60%

**Q.** With `Cc1cccc(C)c1-n1ncc(C(=O)NCCN2CCN(C)CC2)c1C1CCN(C(=O)OC(C)(C)C)CC1` as the compound, how does the survival read?
**A.** 8% (active)

**Q.** For `CCOCCc1nn2c(=O)cc(COC(=O)c3ccc(NC(=O)c4ccc(F)cc4)cc3)nc2s1`, which survival is on record?
**A.** 32% (active)

**Q.** With `CSc1ncc(C(=O)NCc2ccc(F)cc2)c(-c2ccccc2)n1` as the compound, how does the survival read?
**A.** 95%

**Q.** For `CCOC(=O)c1cccc(NC(=O)CCc2c(C)nc3c4cccnc4nn3c2C)c1`, which survival is on record?
**A.** 100%

**Q.** `Cc1ccc(C)c(NC(=O)CSc2nnc3[nH]c(=O)cc(-c4ccccc4)n23)c1` was tested. Which survival did it give?
**A.** 105%

**Q.** `CN(Cc1ccccc1)c1ccc(-c2nc(-c3ccccc3)no2)cc1[N+](=O)[O-]` was tested. Which survival did it give?
**A.** 69%

**Q.** For `CCC1CN(S(=O)(=O)c2cc(-c3cc(C)no3)ccc2C)c2cc(C)ccc2O1` (centres undefined), which survival is on record?
**A.** 52% (active)

**Q.** Which survival does the source give for `c1ccc(Cn2nnnc2C(c2cccs2)N(Cc2cccnc2)Cc2ccco2)cc1` (centres undefined) here?
**A.** 64%

**Q.** Which survival does the source give for `CCOc1ccc(-n2ccnc2SCC(=O)Nc2ccc3c(c2)OCO3)cc1` here?
**A.** 81%

**Q.** `Cc1ccccc1CN1C(=O)c2ccccc2Sc2ccc(C(=O)NC3CCCCC3)cc21` was tested. Which survival did it give?
**A.** 71%

**Q.** With `CCOc1ccc(CCNC(=O)c2cn(-c3ccc(OC)cc3)c(=O)c3ccccc23)cc1OCC` as the compound, how does the survival read?
**A.** 111%

**Q.** For `Cc1ccc(CNC(=O)CCN2C(=O)C(C)Oc3ccc(C)cc32)cc1` (centres undefined), which survival is on record?
**A.** 128%

**Q.** Which survival does the source give for `COc1ccc(Nc2c3c(nc4ccc(NC(=O)c5cc(Cl)ccc5OC)cc24)CCCC3)cc1OC` here?
**A.** 70%

**Q.** For `COc1ccc(-c2nnc(SCC(=O)Nc3ccc(C)c(Cl)c3)nc2-c2ccc(OC)c(OC)c2)cc1OC`, which survival is on record?
**A.** 135%

**Q.** How did the survival turn out when `Cc1cc(=O)c2c(ccc3ccccc32)[nH]1` was run?
**A.** 91%

**Q.** Which survival does the source give for `COc1ccccc1NC(=O)C1CCCN(c2nnc(C)c3c(C)n(-c4ccccc4)nc23)C1` (centres undefined) here?
**A.** 84%

**Q.** Which survival does the source give for `CCc1nn(CC(=O)NCc2ccccc2Cl)c(=O)c2cc3ccccc3n12` here?
**A.** 62%

**Q.** How did the survival turn out when `COc1ccc2c(Sc3ccc(Cl)cc3)c(C(=O)N3CCC(C)CC3)[nH]c2c1` was run?
**A.** 64%

**Q.** `Cc1ccc(CN(Cc2ccco2)C(=O)c2oc3cc(Br)ccc3c2C)cc1` was tested. Which survival did it give?
**A.** 43% (active)

**Q.** With `CNC(=O)CN(C#N)c1nc(N(C)C)nc(N(C)C)n1` as the compound, how does the survival read?
**A.** 87%

**Q.** For `CC1=C(C(=O)OCC2CCCCC2)C(c2cccc(F)c2F)CC(=O)N1` (centres undefined), which survival is on record?
**A.** 95%

**Q.** With `Fc1ccc(N2CCN(c3nc4ccccc4c4nc(-c5cccnc5)nn34)CC2)cc1` as the compound, how does the survival read?
**A.** 93%

**Q.** How did the survival turn out when `CCCCSCCCNC(=O)CN1C(=O)c2cccnc2Oc2ccc(Cl)cc21` was run?
**A.** 94%

**Q.** How did the survival turn out when `Cc1ccc(CS(=O)(=O)c2ncc(Cl)c(C(=O)Nc3nnc(C(C)C)s3)n2)cc1` was run?
**A.** 54%

**Q.** Which survival does the source give for `COc1ccc(CCNC(=O)c2ccc3nc(CCc4ccccc4)oc3c2)cc1OC` here?
**A.** 37% (active)

**Q.** Which survival does the source give for `CCCC(=O)Nc1cc(-c2nc3cccnc3s2)ccc1C` here?
**A.** 109%

**Q.** For `O=S(=O)(NCc1ccccc1)c1ccc(-c2cnc(C3CC3)o2)cc1`, which survival is on record?
**A.** 71%

**Q.** For `Cc1nc2nc(SCC(=O)Nc3cccc(Cl)c3)nn2c(C)c1Cc1ccccc1`, which survival is on record?
**A.** 85%

**Q.** `Cc1ccc(C=C2C(=O)N(C)C(=O)N(C)C2=O)cc1` was tested. Which survival did it give?
**A.** 82%

**Q.** Which survival does the source give for `O=C(NCc1ccccc1)N1CCc2c(sc3c2CCCC3)C1c1ccccc1` (centres undefined) here?
**A.** 75%

**Q.** For `COc1ccc(NC(=O)c2ccco2)cc1NC(=O)COc1ccc(C)c(C)c1`, which survival is on record?
**A.** 49%

**Q.** How did the survival turn out when `Cc1ccc(NC(=O)Cn2c(=O)n(CCC(=O)NCc3ccc4c(c3)OCO4)c(=O)c3sccc32)c(C)c1` was run?
**A.** 87% (active)

**Q.** Which survival does the source give for `Cc1cccc(NC(=O)c2oc3ccccc3c2NC(=O)Cc2coc3ccc(C(C)C)cc23)c1` here?
**A.** 67%

**Q.** With `Cc1cccc(N2CCN(C(=O)Cn3c(-c4cccs4)cc4ccccc43)CC2)c1C` as the compound, how does the survival read?
**A.** 78%

**Q.** Which survival does the source give for `Cc1ccc(CNC(=O)Cn2c(=O)ccc3cc(S(=O)(=O)N4CCCC4)ccc32)cc1` here?
**A.** 92%

**Q.** For `CCc1ccc(OCC(=O)Nc2ccc3c(c2)c2ccccc2n3CC)cc1`, which survival is on record?
**A.** 51%

**Q.** How did the survival turn out when `Cc1ccc(C)c(NC(=O)Cn2ncc3c(C)n(Cc4ccc(F)cc4)c(C)c3c2=O)c1` was run?
**A.** 71%

**Q.** For `Cc1cc(C)cc(OC(=O)c2cc(-c3ccc(Cl)cc3)on2)c1`, which survival is on record?
**A.** 94%

**Q.** How did the survival turn out when `COc1ccc(-c2oc3ncn4nc(-c5ccccc5O)nc4c3c2-c2ccc(OC)cc2)cc1` was run?
**A.** 62%

**Q.** `Cc1cccc(CNC(=O)c2ccc3c(c2)N(C)CCS3)c1` was tested. Which survival did it give?
**A.** 65%

**Q.** `CCOc1ccc(-c2cc(C(=O)NCc3ccc(C)cc3)c3ccccc3n2)cc1` was tested. Which survival did it give?
**A.** 87%

**Q.** With `Cn1c(=O)c2c(-c3ccccc3)n3c(c2n(C)c1=O)C(c1cc(Cl)ccc1O)Nc1ccccc1-3` (centres undefined) as the compound, how does the survival read?
**A.** 1% (active)
